# Rows were chosen to be rich in hits. Some 6% of all compounds tested hit in one or more screens of this group.
# Luciferase inh = qHTS Assay for Inhibitors of Firefly Luciferase | Luciferin 4-monooxygenase (Photinus pyralis), P08659 | purified firefly luciferase, luminescence, 8 min | Potency, µM (doses to about 57.1 µM), hits mostly inhibitors | 2.2% of 72,000 active | AID 411, 2009; note: nearly all actives have a fitted effect of over 40% in size
# Target sequence (P08659 whole entry, looked up): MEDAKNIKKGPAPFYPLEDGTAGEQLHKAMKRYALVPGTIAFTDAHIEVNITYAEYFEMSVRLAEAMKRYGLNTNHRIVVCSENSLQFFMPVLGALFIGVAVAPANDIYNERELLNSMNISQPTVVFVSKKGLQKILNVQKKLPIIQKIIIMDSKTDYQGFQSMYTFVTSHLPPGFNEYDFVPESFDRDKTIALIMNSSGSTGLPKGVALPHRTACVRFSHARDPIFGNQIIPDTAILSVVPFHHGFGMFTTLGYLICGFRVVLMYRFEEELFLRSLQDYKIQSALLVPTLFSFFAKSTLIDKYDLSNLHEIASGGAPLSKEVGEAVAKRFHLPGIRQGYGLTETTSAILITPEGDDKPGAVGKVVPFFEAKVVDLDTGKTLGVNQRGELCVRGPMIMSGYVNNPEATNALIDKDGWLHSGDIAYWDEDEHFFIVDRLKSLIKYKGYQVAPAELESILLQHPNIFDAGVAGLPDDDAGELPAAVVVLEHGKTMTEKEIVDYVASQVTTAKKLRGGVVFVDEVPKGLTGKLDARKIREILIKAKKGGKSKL
#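 Inhibition of light generation by firefly luciferase from ATP and luciferin was profiled with concentration-response curves per sample, ATP held at 10 uM within the enzyme's linear range. Plates were read by luminescence after an 8-minute ambient incubation.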
# Bst PK mod = Pyruvate Kinase; Potency, µM; 1.2% of 51,000 active; purified pyruvate kinase, luminescence ATP production; ribose 5-phosphate activator present at AC10; in the data active = potency below about 11 µM; inconclusive = mostly about 12 µM to 25 µM;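 the screen sought inhibitors and activators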
# 15-hLO inh = qHTS Assay for Inhibitors of 15-hLO (15-human lipoxygenase); purified 15hLO-1, xylenol orange hydroperoxide absorbance; Potency, µM (titrated, usually from 57.1 µM), hits mostly inhibitors; Polyunsaturated fatty acid lipoxygenase ALOX15 (Homo sapiens), P16050; 1.4% of 74,000 active; note: nearly all actives have a fitted effect of over 55% in size
#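 Purified human 15hLO-1 (40 nM) in 25 mM Hepes pH 7.5, 0.01% Triton X-100, preincubated 15 min RT with compound, then 50 uM arachidonic acid for 6 min. Hydroperoxide read by ferrous/xylenol orange, 30 min; 573/405 nm absorbance ratio gave progress.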
# ERK AVP inh = qHTS Assay for Inhibitors of the ERK Signaling Pathway using a Homogeneous Screening Assay | HEK293-V1b, vasopressin-stimulated pERK AlphaScreen | Potency, µM (series often up to 57.5 µM), most hits filed as inhibitors | 0.99% of 72,000 active | AID 995, 2007; note: nearly all actives have a fitted effect of over 55% in size
#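 HEK293 cells stably expressing V1b receptor, seeded overnight in 1% FBS, were treated with compounds for 30 min at 37C, then stimulated 5 min with 25 nM vasopressin; phospho-ERK read by AlphaScreen SureFire after lysis.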
# Tau fil binding = qHTS Assay for Tau Filament Binding | Microtubule-associated protein tau (Homo sapiens), P10636 | recombinant tau filaments, thioflavin S fluorescence, 15 h; filaments grown with octadecylsulfate alongside compound | Potency, µM (titrated, usually from 57.1 µM) | 2% of 71,000 active | AID 596, 2007;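 note: actives lower thioflavin S fluorescence by blocking filaments or displacing dye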
#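 Tau 2 uM in ThS buffer dispensed; compound added; 60 uM ODS added (finals 1 uM tau, 30 uM ODS); 15 h 37 C; fluor ex450/em510.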
# Pol III holo inh = qHTS Assay for Inhibitors of DNA Polymerase III Holoenzyme System. reconstituted DNA polymerase III holoenzyme replication, biochemical. Potency, µM (titrated, usually from 57.1 µM). 0.25% of 71,000 active. AID 603, 2007
#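 Reconstituted *E. coli* holoenzyme (0.35 nM Pol III, 1 nM beta, 154 nM SSB, 2 nM primase) was preincubated with compound for 15 min at RT. Synthesis on 1.4 nM ssM13Gori ran 35 min, then was stopped with PicoGreen/EDTA and read as dsDNA fluorescence.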
# tau ThS displ = Tau ThS binding assay. shares compounds with Tau fil binding. recombinant tau filaments, Thioflavin S fluorescence displacement. Potency, µM. 40% of 60 active; calls by dose curve
# aSyn ThS displ = Alpha-synuclein ThS binding assay. shares compounds with Tau fil binding. recombinant alpha-synuclein fibrils, ThS fluorescence displacement. Potency, µM. 40% of 60 active. AID 937, 2007; calls by dose curve
# Abeta ThS displ = Beta amyloid ThS binding assay. Potency, µM. AID 956, 2007. 50% of 60 active. shares compounds with Tau fil binding. Abeta1-42 fibrillization, thioflavin S fluorescence, overnight 37 C; calls by dose curve
# Hits are given with their value; – = inactive; ? = inconclusive; · = no result shown; [ ] = remark or other dose. Unless noted, calls come from the whole dose curve; as a rule, active = well fitted curve in the direction sought with a large enough effect; inconclusive = small, poorly fitted or top-dose-only effect, or another doubt; inactive = no such curve, though single readings can be large; an effect the other way counts as inactive or inconclusive.
SMILES,Luciferase inh,Bst PK mod,15-hLO inh,ERK AVP inh,Tau fil binding,Pol III holo inh,others
Cn1c(/N=C/c2ccc3c(c2)OCO3)nc2ccccc21,2.51µM,·,–,–,–,–,
Cc1ccc2cc(C)c3nnc(SCC(=O)NCc4ccco4)n3c2c1,–,?,–,–,–,–,
COc1ccccc1-c1cc(C(=O)N2CCN(c3ccccc3OC)CC2)no1,–,–,–,–,–,–,
CC1CCC2C(=O)N3C(CCC(C)[C@H]3c3ccccc3Br)C(=O)N2C1c1ccccc1Br (some centres not stated),·,·,–[11.4 µM],–[11.5 µM],·,·,
C(=N\n1cnnc1)/c1cn(-c2cccs2)nc1-c1ccccc1,25.1µM,?,–,–,–,–,
CCCOc1ccc(-c2nnc(-c3ccco3)o2)cc1,10µM,3.4,–,–,–,–,
CCc1cc(C(=O)Cc2ccc(F)cc2)c(O)cc1O,–,·,?,–,–,–,
COc1ccccc1CNc1ncncc1-c1ccoc1,–[2.29 µM],·,10µM,–,–,–,
Cc1ccc(C(=O)CSC2=NC(N)=C(C#N)C3(CCCCC3)C2C(N)=O)cc1 (configuration not stated),–,·,?,?,3.16µM,–[11.4 µM],
O=c1c(-c2ccc(Cl)cc2)nc2cncnc2n1Cc1ccccc1,–[11.4 µM],·,–,–,?,–,
N#CCCn1c(=O)c(-c2ccccc2)nc2cnc(N3CCNCC3)nc21,–[11.4 µM],·,–,–,–,–,
N#Cc1cccc(NC(=O)N2CC3(CCN(C(=O)c4ccco4)CC3)C2)c1,–[11.4 µM],·,–,–,–,–,
Cn1c(/C=N/c2nc3ccccc3[nH]2)nc2ccccc21,–,–,–,–,?,–,
CC(=O)NC1C(O)C[C@@](O)(C(=O)O)OC1[C@@H](O)C(O)CO (some centres not stated),·,·,–,–,·,·,
C=CC1=C(C)C2=Cc3c(C=C)c(C)c4[n]3[Sn+2][n]3c(c(C)c(CCC(=O)O)c3=CC3=NC(=C4)C(C)=C3CCC(=O)O)=CC1=N2,–,·,?,–,?,39.8µM,
O=C1c2ccccc2-c2cc([N+](=O)[O-])c([N+](=O)[O-])cc21,–[11.4 µM],·,–[11.4 µM],?,3.98µM,–[11.4 µM],
CC(=O)Nc1cc(-c2ccccc2)ccc1O,–,·,–,–,–,–,
O=C(Nc1ccc(N2CCN(C(=O)c3ccc(Cl)cc3)CC2)cc1)c1cccnc1,–,?,–,?,10µM,–,
COc1ccc(NC(=O)Nc2cc(C)ccn2)cc1,1.58µM,·,–,–,–,–,
CN(c1cccc(NC(=O)Nc2cccc(Cl)c2)c1)S(C)(=O)=O,10µM,?,–,–,–,–,
O=C(Nc1ccc(Br)cn1)c1ccc2nccnc2c1,–,·,–,–,15.8µM,–,
Nc1nonc1-c1noc(CCCOc2ccc(Cl)cc2Cl)n1,–,–,–,–,–,–,
N=C(N)c1ccc(N=Nc2c(O)ccc3c2[nH]c2ccccc23)cc1,–[11.4 µM],·,–[11.4 µM],–[11.5 µM],1µM,?,tau ThS displ=0.81µM;aSyn ThS displ=2.62µM;Abeta ThS displ=1.03µM
CC1=C[N+](=O)c2ccccc2[N+]1=O,–[11.4 µM],·,–[11.4 µM],–[11.5 µM],–[11.4 µM],–[11.4 µM],
Cc1cc(NC(=O)Cn2cnc3c(cnn3C(C)(C)C)c2=O)no1,–,–,–,–,–,–,
SMILES,Luciferase inh,Bst PK mod,15-hLO inh,ERK AVP inh,Tau fil binding,Pol III holo inh,others
COc1cccc(Cn2c(=O)c(-c3ccc(Cl)cc3)nc3cncnc32)c1,–[11.4 µM],·,–,?,25µM,–,
COc1cccc(CCc2ccccc2OCC[C@@H]2C[C@@H](O)CN2C)c1,·,·,20µM,–,·,·,
COc1ccc2c(c1)-c1nc(NC(=O)c3ccco3)sc1CC2,–,·,–,?,–,–,
CCOC(=O)C1CCN(S(=O)(=O)c2cccc3nonc23)CC1,–,–,–,–,–,–,tau ThS displ=–;aSyn ThS displ=–;Abeta ThS displ=–
NC(N)=NCCC[C@H](NC(=O)CC1(CC(=O)N2CCN(C3c4ccccc4NC(=O)c4ccccc43)CC2)CCCC1)C(=O)NCCn1c(=O)n(-c2ccccc2)n(-c2ccccc2)c1=O (some centres not stated),·,·,20µM,–,·,·,
COc1ccc2nc(N3CCCC3)[nH]c2c1,–,–,–,–,–,–,
NCOC(=O)Cc1ccc(Br)cc1,–[11.4 µM],·,–[11.4 µM],–[11.5 µM],–[11.4 µM],–[11.4 µM],
Cc1ccc(CNC(=O)CN(C)S(=O)(=O)c2cccc3nsnc23)cc1,–,·,–,–,–,–,
Nc1nc(SCC(=O)c2ccc(Br)cc2)c2[nH]cnc2n1,–[11.4 µM],·,–[11.4 µM],–[11.5 µM],–[11.4 µM],–[11.4 µM],
COc1ccc(OC)c(-c2ccccc2/C=N/NS(=O)(=O)c2ccc(C)cc2)c1,·,·,–[11.4 µM],–[11.5 µM],·,·,
COc1ccc(S(=O)(=O)c2ccc(OC)c(OC)c2)cc1OC,–,–,–,16µM,–,–,
COc1ccccc1-c1ccc2ncnc(N3CCN(C)CC3)c2c1,–[2.29 µM],·,–,–,–,–,
O=C(Nc1cccc(NC(=O)c2nccc3ccccc23)c1)c1ccco1,12.6µM,–,–,–,–,–,
COc1cccc(NC(=O)CNC(C)CCC(C)C)c1 (configuration not stated),–,–,–,–,20µM,–,
COc1ccc2c(c1)Cc1sc(NC(C)=O)nc1-2,13µM,?,–,–,?,–,
Cc1ccc(-c2nn(C)c(=O)c3ccccc23)cc1S(=O)(=O)NCCN1CCOCC1,–,–,–,25µM,–,–,
COC(=O)C/C=C\[C@H](C)[C@H](CO)NS(=O)(=O)c1ccc(C)cc1,–[11.4 µM],·,–[11.4 µM],–[11.5 µM],·,·,
O=C(COc1ccccc1O)Nc1ccc(Cl)cc1,–,10.6,–,–,–,–,
COc1ccc(C(=O)Nc2nc3ccccc3[nH]2)cc1OC,25.1µM,–,–,–,–,–,
C[C@@H](c1ccccc1)N1C(=O)[C@H]2[C@@H]3[C@H](O)[C@H](O)CC(=O)[C@H]3CC[C@H]2C1=O,–[11.4 µM],·,–[11.4 µM],–[11.5 µM],·,·,
COc1ccccc1-c1nc(NCc2ccccc2)c2ccccc2n1,–[2.29 µM],·,–,?,4µM,–,
COc1cc(-c2ccc(N=C=O)c(OC)c2)ccc1N=C=O,·,·,–,–,15.8µM,–,
COc1cccc(-c2cncnc2NCc2cccnc2)c1,–[2.29 µM],·,15.8µM,–,–,–,
CC(C)=CCc1c(O)cc(O)c2c1O[C@H](c1ccccc1)CC2=O,–[11.4 µM],·,–,–,40µM,–,
C=CCC1C=CC(Oc2ccc(OC)cc2)C(CO)O1 (configuration not stated),·,·,–[11.4 µM],–[11.5 µM],·,·,
